Experimental data as given in the supplement of paper PMC12632987.
Over roughly 4,500 sequences, “median log2 fold change of GCK-ALFA target abundance (FLAG IP / Myc IP barcode read proportion)” has its median near 0.078; the lowest 2% begin near -0.6. Only a selection was taken, and the lowest values are over-represented in it overall.

B1: GBRAP_160_4685 (protein)
chain: SEKVEEAEEFLEEEFAEVVELFDEVTREELAAFVRVAFGEIILELEELGLLTDEVAEVIDEEEERIVDAILNDPNITKEEFAALLEEAAEEIVEELEEEA
B2: GBRAP_184_5239 (protein)
chain: MVLERTIKAENEEELREKMKEVMEEAEKKGAKVRLLIEVEKLTREKAETLAEMIKEMAAKGLLELVGVVSSEPISEEIVDLLVEAADEAGVKLVIAEPEI
B3: GBRAP_52_6331 (protein)
chain: SHEEVEKMAEELYKAIVAGKEEEAKKLAEEMVETLSSEEILEAARIVAERVAKEGDEVKVRAAEVFEYLAELVEEKRGDERTAAEILGIYATTLYAAEQA
B4: GBRAP_11_2762 (protein)
chain: MKEKYERLAELAERAAELVDRLLAEGVDDAELLAELERLLRELREETKKIGDKALEKDVEIAEELFRALQADPANAEAYARELRAQLRVLAGQYLLLAEE
B5: GBRAP_35_5533 (protein)
chain: NSDEEIAEMLLNTMEALVDALPDVSPEQQLALARHLIRLAEDFLELKTKSAELIKRLIEVLERAIELIKKSSLPPEQQEELIRELEELRERAKELLKEVE
B6: GBRAP_128_3242 (protein)
chain: SQEELLEEAKKLIEEIVKADVETAKKLTEKLIELLKKLNDEAREEVAEYLEKELEKLSAEKLEAVADTLRENRPKLDPYTAALVAGVEIDALELALEKEE
B7: GBRAP_128_3244 (protein)
chain: SQEELLEEAKKLVDEIVEADVEEAKELTKKLIELMKKLNKESREEVADYLIEKLKELSAEKLEAVADTLRENRPKLDDYTAALVAGVEIEALELALEQEE
B8: GBRAP_184_5275 (protein)
chain: KVIHVDIVAETGEEAIKEVKKAAEKAKKEGAKLKINILLENSSVEETIKLFELLKKLKEEGIIEDAVVGIENEKTEEEIDTLLKAADEAGVKLVLAISDE
B9: GBRAP_80_6828 (protein)
chain: AEKELEAVIKELAEVDPEIAKLVEEAIEIAKELGVPLEVLLRFAKAILELAKVDKEKALELVKELLEELKKAKEEGNRDEAIALLYDAESEALLAVEELE
B10: GBRAP_52_6260 (protein)
chain: MRERLRALVEEILELVKAGRLEEARALATELAETFNEEELEIFIEEAAELARRSSKEEVEDLIRMAELVAEALEEAGRPEELVSLFEARVYGAIYETEKR
B11: GBRAP_160_4430 (protein)
chain: AEKLEKAKKEIDALFAEALEMMKGQTAEQRIVVLRVTEGEVKLELEELGLLTDEVDAVIDATFAAIIAHVAAHPDITDAELAALLDAAAATIKAELDKAA
B12: GBRAP_83_6937 (protein)
chain: KEKITVVANDDNIEKSFEIAEDLHKEEGYEVDIDVIITKESIEKLLKEVEKLFKKGVNADLHISLLGVTEEEAEELKKKLEEMAKKYGVNANITVEAIEL
B13: GBRAP_125_3133 (protein)
chain: MTEEILEDLAIVARALGFSDDDVEEAVEIARKHGVKGTLYAIMLALGYEEVADLVEKITEEEAIEVLREVAARIREDPSLTPEEVVALIKELLKEKIAKK
B14: GBRAP_125_3132 (protein)
chain: HMEEILENLAIVAKALGLSDDDVEEAVKIAEKHGVKGTMYAILAALGYDEVADLVEKITEEEAIEVVKEVAEKIKKDPSLTPEEVVELIKKLLKEKIAAK
B15: GBRAP_125_3134 (protein)
chain: GMAEDLEDLAIVARALGFSDDDVAEAVAIAAKHGFKGTLYAIMAALGYDEVADLVEKITEEEAIEVIREVAAEIRADPSLTPEEVVELIKKRLEEVIAKK
B16: GBRAP_52_5954 (protein)
chain: AAARIQAQVDRLAALVRAGDLDAARALARELAETLDEEELRAFAAAVAAAVAAAPADELDAAFRLAEIVADELEREGRDEELAGDLLAAAAAALYAKEQA
B17: GBRAP_52_5929 (protein)
chain: MREEARELAERVLEAAEAGDEERLRELLREIVEELDDEEIELVIDELAELTIERGPEYYDLFADIMDLLEDEVEKAGRDVERVQYAIARAAGRMYDALQA
B18: GBRAP_137_3627 (protein)
chain: ATVTIELRRYEDVVEITITLDDPEKAEAAAELVEDVAHEEGALAVSIELEEDGTLVVEVWVPRDKAEALLARLVERLTTELGATVVIRDLDTGEVRVVTP
B19: GBRAP_184_5122 (protein)
chain: DVVHRAVEGEKAEELIAASRAVVEEAAAAGKRLHLSVFAKNMSVEEIIEVIKAMGELKARYPQVSVTVDVLDELSEEEIDKVLKAADEAGVRVVIAIPEE

target: GABARAP, O95166; test: median log2 fold change of GCK-ALFA target abundance (FLAG IP / Myc IP barcode read proportion) (log2 ratio); each designed protein is fused to an ALFA-tag nanobody in HEK293 cells to bring the named protein to FLAG-tagged glucokinase (GCK); Myc marks an untargeted standard; higher = target protein stabilised (more abundant); details: target protein: 3xFLAG-MCP-GCK-ALFA reporter; HEK293 landing pad (RPLP)
Sequence (O95166 whole entry, the tested form may be a part): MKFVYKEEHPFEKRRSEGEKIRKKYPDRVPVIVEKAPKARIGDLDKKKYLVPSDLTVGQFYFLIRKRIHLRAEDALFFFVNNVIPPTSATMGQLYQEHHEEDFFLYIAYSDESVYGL
How it was run: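 The readout is target abundance, the per-binder median log2 ratio of FLAG to Myc barcode read proportions. It came from HEK293 landing-pad cells carrying a recombined ALFA-nanobody-fused binder library, induced with 2 μg mL^−1 doxycycline and transfected with a plasmid for a FLAG-tagged target and a Myc-tagged standard. After 48 h, lysates were immunoprecipitated with anti-FLAG and anti-Myc, and circular RNA barcodes were reverse transcribed, amplified and sequenced. Each barcode needed a proportion of at least 10^−7 in both replicates and each binder at least 3 barcodes per replicate, a pseudocount of 10^−6 was added, and the replicates were pooled.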

Compared with B1, B2 is higher in “median log2 fold change” value: -0.679 for the first, 0.163 for the second.

B3 and B4 are within 0.2 log units of each other in “median log2 fold change” value: 0.372 for the first, 0.183 for the second.

B5 and B6 are within 0.2 log units of each other in “median log2 fold change” value: -0.115 for the first, -0.0414 for the second.

Compared with B7, B8 is higher in “median log2 fold change” value: -0.658 for the first, -0.234 for the second.

B9 and B10 are within 0.2 log units of each other in “median log2 fold change” value: 0.0224 for the first, -0.0461 for the second.

B11 and B12 are within 0.2 log units of each other in “median log2 fold change” value: 0.0561 for the first, 0.224 for the second.

First: B13
Second: B14
The “median log2 fold change” value of the first is lower: -0.744 for the first, -0.0148 for the second.

First: B15
Second: B16
The “median log2 fold change” value of the first is lower: -0.575 for the first, -0.0538 for the second.

First: B17
Second: B18
The “median log2 fold change” value of the first is lower: -0.453 for the first, -0.0361 for the second.

With B19 the “median log2 fold change” value was 0.0426.
